About 3,200 (25%) of roughly 13,000 compounds showed an effect of 50% or more. The list shows a part of the results.
Tested on: P. falciparum stage V gametocytes
Set-up: BacTiter-Glo ATP luminescence viability of purified stage V gametocytes in 384-well plates, per cent inhibition versus DMSO
Details: 48 h, 5 µM; inhibitor

| SMILES | % Inhibition [%] |
| --- | --- |
| O=C(/C=C/c1cccc(OC(F)(F)F)c1)NCCCCCN1CCC(c2c[nH]c3ccccc23)CC1 [TCMDC-139190] | -40.78 |
| CC(=O)COc1c(C2CCN(CCCCNC(=O)c3ccc(-c4ccc(C(F)(F)F)cc4)cc3)CC2)ccc2c1CCCC2 [TCMDC-138738] | 105.6 |
| CCC[C@@H]([C@@H](CC1CCCCC1)C(=O)N[C@@H](CCCCNS(C)(=O)=O)C(=O)Nc1nccs1)N(O)C=O [TCMDC-138143] | 41.43 |
| Cc1ccc(NC(=S)N2CCCN(CCCCCNC(=O)/C=C/c3ccc(Cl)c(Cl)c3)CC2)cc1Cl [TCMDC-135895] | -0.4693 |
| CCOC(=O)c1ccc(NC(=O)NCCCC2CCCN(CCCCCNC(=O)/C=C/c3ccc(Cl)c(Cl)c3)C2)cc1 (centres unmarked) [TCMDC-139516] | 55.81 |
| Cc1cc(C(=O)NCc2ccc(-c3c(C)noc3C)cc2)n(-c2ccccc2)n1 [TCMDC-133780] | 16.41 |
| Oc1cc(Nc2ccnc3cc(-c4ccc(CN5CCCCC5)o4)c(Cl)cc23)c(Cl)cc1F [TCMDC-138470] | 7.124 |
| O=C(/C=C/c1ccc(C(F)(F)F)cc1)NCCCCCN1CCCN(C(=O)Nc2ccc(Cl)c(C(F)(F)F)c2)CC1 [TCMDC-136105] | -22.56 |
| C=C1C(C(=O)OCC)=CN(CC)c2cc(O[C@@H]3CCN(C(=O)OC(C)(C)C)C3)ccc21 [TCMDC-135647] | 15.51 |
| O=C(CCC1CCCC1)N(Cc1ccc(-c2ccc(CNCCc3ccccc3)cc2)cc1)C1CCCNC1 (stereo not drawn) [TCMDC-141444] | 116.1 |
| COc1cccc(CCNCc2ccc(-c3cccc(CNC4CCCC4)c3)cc2)c1 [TCMDC-140493] | 66.56 |
| N#Cc1cccc(CN2CCCN(Cc3cccc(C(=O)Nc4ccc(Cl)cc4)c3)CC2)c1 [TCMDC-135962] | -1.409 |
| O=C(c1ccc(-c2ccc(-c3nc4cc(C(F)(F)F)ccc4[nH]3)s2)cc1)N1CCN(CCc2ccccc2)CC1 [TCMDC-132482] | 3.451 |
| CC(=O)Nc1ccc(OCCN(CC(C)(C)C)c2ccc(C#N)c(C(F)(F)F)c2)c(Cl)c1 [TCMDC-132786] | 66.46 |
| CCc1nc(N)nc(N)c1-c1ccc(F)c(F)c1 [TCMDC-137370] | 12.31 |
| CCc1cn2c3c(cc(C(=O)N[C@@H](Cc4cccc(F)c4)[C@H](O)CNC4CCOCC4)cc13)N(C)S(=O)(=O)CC2 [TCMDC-135661] | 11.24 |
| Cc1ccc(O)c(C(=O)c2cnc3c(c2)c(-c2ccc(F)cc2)c(C#N)c(=O)n3C)c1 [TCMDC-124507] | 19.5 |
| CCN1CCN(c2cc(C)c3cc(NC(=O)c4cccc(C(F)(F)F)c4)ccc3n2)CC1 [TCMDC-125572] | -33.11 |
| O=C(N/N=C/c1nc2ccccc2[nH]1)c1cccc([N+](=O)[O-])c1 [TCMDC-125792] | 11.6 |
| CN(C)CCCOc1cccc(NC(=O)Nc2ccc(-c3ccccc3)cc2)c1 [TCMDC-139539] | -65.39 |
| COc1ccc(C(=O)NCC(C)(C)c2nc(-c3ccc(Cl)c(O)c3)c(-c3ccncc3)[nH]2)cc1OCCN(C(C)C)C(C)C [TCMDC-140736] | 2.982 |
| COc1ccc(-c2ccc3c(-c4cccc(S(C)(=O)=O)c4)cnc(N)c3c2)cc1 [TCMDC-134494] | 3.475 |

| SMILES | % Inhibition [%] |
| --- | --- |
| Cc1cc(NC2CCCC2)nc(Nc2ccc(F)cc2)n1 [TCMDC-133472] | 46.74 |
| Cc1cc(NCCc2cccc(F)c2)nc(/N=C(\N)Nc2cccc(C(F)(F)F)c2)n1 [TCMDC-138508] | 57.1 |
| C[C@H](Cc1ccc(S(=O)(=O)c2ccc(C[C@@H](C)NC[C@H](O)c3cccc(Cl)c3)cc2)cc1)NC[C@H](O)c1cccc(Cl)c1 [TCMDC-131561] | 74.46 |
| Cc1cc(O)c2c3c1C(=O)C=C1C3c3c(c(O)cc(O)c3C(=O)C1(C)C)C2=O (centres unmarked) [TCMDC-132049] | 13.87 |
| COCCn1c(SC(C)C(=O)Nc2cc(C(F)(F)F)ccc2Cl)nc2ccccc2c1=O (centres unmarked) [TCMDC-125030] | 60.86 |
| COc1ccc(/N=[N+](\[O-])c2ccccc2/[N+]([O-])=N/c2ccc(OC)cc2)cc1 [TCMDC-131243] | -4.101 |
| NC1CCN(c2nc(NCCc3ccc(O)cc3)nc(NCc3ccccc3-c3ccc(C(F)(F)F)cc3)n2)CC1 [TCMDC-133442] | 32.82 |
| CN(C)CCCN(C)c1cccc2c1nc(-c1cccnc1)n2CCNCc1ccccc1 [TCMDC-133440] | 88.37 |
| O=C(/C=C/c1ccsc1)NC1CCC(CN2CCC(c3c[nH]c4ccccc34)CC2)CC1 (centres unmarked) [TCMDC-140294] | -21.49 |
| O=C1C(C2CCC(c3ccc(Cl)cc3)CC2)=C2OCC3COC2(O3)c2ccccc21 (stereo not drawn) [TCMDC-138169] | 65.18 |
| Cc1cccc2[nH]c(-c3ccc(-c4cccc(CNCc5ccccc5)c4)cc3)nc12 [TCMDC-132707] | -22.49 |
| CN(C)c1cccc(-c2cnc3ccc(NCc4cccc(Cl)c4)nn23)c1 [TCMDC-136673] | 81.33 |
| O=C(c1ccc(-c2ccc(Cl)cc2)o1)N1CCc2cc3nccc(N4CCN5CCC[C@H]5C4)c3cc21 [TCMDC-140116] | 93.89 |
| CN(C)Cc1cccc(-c2ccc(NC(=O)c3ccc4c(=O)n(CCN5CCCCC5)cnc4c3)cc2)c1 [TCMDC-132362] | 105.2 |
| O=C(/C=C/c1ccc(-c2nc3ccc(Cl)cc3[nH]2)cc1)NCc1cccc(F)c1 [TCMDC-140444] | -5.382 |
| COc1c(C2CCN(CCCCNC(=O)c3ccc(-c4ccc(C#N)cc4)cc3)CC2)ccc2c1C(C)(C)CCC2(C)C [TCMDC-135481] | 92.96 |
| COc1ccc(CNc2nc(NCCc3ccccc3)c3cc(OC)c(OC)cc3n2)cc1OC [TCMDC-132019] | 85.76 |
| CCCCN1C(=O)C(c2ccccc2)(c2ccccc2)N=C1N [TCMDC-142007] | 12.88 |
| Nc1nccc2ccc(-c3cccc(O)c3)cc12 [TCMDC-136758] | 44.67 |
| COc1ccc(CNCc2cccc(-c3cccc(-c4nc5ccccc5[nH]4)c3)c2)cc1 [TCMDC-132716] | -25.62 |
| CCN(CCCN1CCCCC1)c1cc(C)nc(Nc2ccc(Cl)cc2)n1 [TCMDC-137488] | -3.889 |
| COc1ccc(NC(=O)/C=C/c2ccc(Cl)c(C(F)(F)F)c2)cc1OCCN(C(C)C)C(C)C [TCMDC-139646] | -39.1 |

— paper PMC4552634, “A New Set of Chemical Starting Points with Plasmodium falciparum Transmission-Blocking Potential for Antimalarial Drug Discovery” (PLoS ONE, 2015)
